Data: PubChem BioAssay AID485272 (The Scripps Research Institute Molecular Screening Center, 2010)
The campaign covered roughly 330,000 compounds. About 1,300 (0.39%) were called active. Shown is part of a subset that was picked to be rich in actives. A number with no mark means an inactive call.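 Rule for the calls: active = percent inhibition above a cutoff equal to the mean of all tested compounds plus 3 SD (cut at about 15% in these data); inactive = the rest.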

What follows are molecules tested against Protein-arginine deiminase type-4 (Homo sapiens) (UniProt Q9UM07) (assay: protein arginine deiminase 4 enzyme blockade – biochemical, fluorescence polarization, 1536-well format, primary screen (AID 485272;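 note: 0% = PAD4 with RCA probe and DMSO and 100% = probe without PAD4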)). Details: recombinant PAD4, RCA probe fluorescence polarization; at 6.36 µM; active compounds read high.
Sequence of Protein-arginine deiminase type-4 (Homo sapiens) (Q9UM07 whole entry, looked up): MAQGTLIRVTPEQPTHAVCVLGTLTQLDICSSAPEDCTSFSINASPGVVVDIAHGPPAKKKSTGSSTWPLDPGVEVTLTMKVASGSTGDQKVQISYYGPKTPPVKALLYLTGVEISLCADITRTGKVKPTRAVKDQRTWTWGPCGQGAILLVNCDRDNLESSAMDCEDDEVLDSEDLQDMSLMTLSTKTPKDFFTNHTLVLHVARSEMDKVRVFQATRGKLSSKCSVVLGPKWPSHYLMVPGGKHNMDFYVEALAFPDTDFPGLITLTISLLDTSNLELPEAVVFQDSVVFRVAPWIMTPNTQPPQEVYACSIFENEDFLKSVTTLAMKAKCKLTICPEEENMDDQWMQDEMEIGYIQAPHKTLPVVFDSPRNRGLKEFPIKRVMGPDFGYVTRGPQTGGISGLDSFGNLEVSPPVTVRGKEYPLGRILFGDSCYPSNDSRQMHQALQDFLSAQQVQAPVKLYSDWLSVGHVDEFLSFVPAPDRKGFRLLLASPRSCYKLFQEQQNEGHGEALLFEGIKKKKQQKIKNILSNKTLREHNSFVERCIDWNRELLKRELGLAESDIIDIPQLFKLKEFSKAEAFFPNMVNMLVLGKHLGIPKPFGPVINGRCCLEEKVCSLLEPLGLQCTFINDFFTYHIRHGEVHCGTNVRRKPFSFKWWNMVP
For `COc1cc(Cn2c(N)c(C(=O)NCc3ccco3)c3nc4ccccc4nc32)cc(OC)c1OC`, the inhibition was -2.07%. `O=C(COc1ccc2ccccc2c1)N1CCN(Cc2ccncc2)CC1` gave an inhibition of 3.09%. With `CCOC(=O)c1c(N)n(Cc2ccccc2)c2nc3ccccc3nc12` the inhibition was 42.1% (active). For `CC(C)N(CC#CCC1(O)c2ccccc2-c2ccccc21)C(C)C`, the inhibition was 2.13%. `Cc1ccc(N2C(=O)NC(=O)C(CCc3ccncc3)(Cc3cccc(Cl)c3Cl)C2=O)cc1` (stereo not given) gave an inhibition of 1.57%. `CN1CCN(Cc2ccccc2C(F)(F)F)CC1` gave an inhibition of 6.58%. With `COc1ccccc1C1=NCc2nnc(CSC)n2-c2ccc(Cl)cc21` the inhibition was 21.5% (active). `COc1ccc(CN2CCN(c3ccccc3F)CC2)c(OC)c1` gave an inhibition of -6.62%. Work on `CC/C(=N\NC(=O)c1ccccc1O)c1c(O)n(Cc2ccccc2)c(=O)[nH]c1=O` yielded an inhibition of -6.35%. `Cc1cccc(-n2c(O)c(C=NC34CN5CN(CN(C5)C3)C4)c(=O)[nH]c2=O)c1` showed an inhibition of 6.25%.
